In PMC6212833:
The whole screen tested about 2,000 compounds, of which about 15 (0.8%) showed an effect of 50% or more. The sample holds strong results, similar compounds and a random draw of the others, so the mix is not that of the screen.

What follows are compounds tested on Balamuthia mandrillaris (ATCC PRA-291) trophozoites, axenic culture (assay: primary screen, percent inhibition; higher = more effect of the substance). Conditions: 20 µM.
Outline: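 Trophozoites (3,000/well) in axenic medium exposed to library drugs at 20 µM in 0.2% DMSO for 72 h; viability by CellTiter Glo luminescence at 2, 4 and 8 h. Controls: vehicle and freeze-thaw amoeba lysate; B-score corrects row, column and edge effects.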
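Note: 0% = vehicle wells and 100% = lysate wells.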

| SMILES | % Inhibition [%] |
| --- | --- |
| CN(C)CCC[C@@]1(c2ccc(F)cc2)OCc2cc(C#N)ccc21 [131042-L4] | 26.2 |
| O=C(O)C[C@H](O)C[C@H](O)/C=C/c1c(C2CC2)nc2ccccc2c1-c1ccc(F)cc1 | 15.5 |
| COc1ccc2[nH]c(S(=O)Cc3ncc(C)c(OC)c3C)nc2c1 (stereo not shown) [255785-L6] | 24.6 |
| CC(=O)OCC(=O)[C@@]1(O)CC[C@H]2[C@@H]3CCC4=CC(=O)CC[C@]4(C)[C@@]3(F)[C@@H](O)C[C@@]21C | 17.7 |
| Cc1oncc1C(=O)Nc1ccc(C(F)(F)F)cc1 | 15 |
| C=Cc1c(C)c2cc3[nH]c(cc4nc(cc5nc(cc1[nH]2)C(C)=C5CCC(=O)O)C(CCC(=O)O)=C4C)c(C)c3C=C | 5.79 |
| CN(C)c1ccc2nc3ccc(=[N+](C)C)cc-3sc2c1 | 35.9 |
| N[C@@H](CSSC[C@H](N)C(=O)O)C(=O)O | -0.0671 |
| CCN(CC)C(=O)C1CN2CCc3cc(OC)c(OC)cc3C2CC1OC(C)=O (stereo not shown) | 18.9 |
| Nc1nc(O)ncc1F | 15.6 |
| CC(=O)OCC(=O)[C@@]1(O)CCC2C3CCC4=CC(=O)CC[C@]4(C)C3[C@@H](O)C[C@@]21C (stereo partly shown) | 33.3 |
| Cc1cccc(C)c1NC(=O)C1CCCCN1C (stereo not shown) | 13.3 |
| CO[C@@H]1[C@@H](O[C@@H]2O[C@H](C)[C@@H](O[C@H]3C[C@@](C)(O)[C@H](O)[C@H](C)O3)[C@H](N(C)C)[C@H]2O)[C@@H](CC=O)C[C@@H](C)[C@@H](O[C@H]2CC[C@H](N(C)C)[C@@H](C)O2)/C=C/C=C/C[C@H](C)OC(=O)C[C@H]1O | 4.48 |
| C/C=C(/C)C(=O)O[C@@H]1[C@H](OC(C)=O)[C@@]2(CO)C(CC1(C)C)C1=CCC3[C@@]4(C)CC[C@H](O[C@@H]5O[C@H](C(=O)O)[C@@H](O[C@@H]6O[C@H](CO)[C@@H](O)[C@H](O)[C@H]6O)[C@H](O)[C@H]5O[C@@H]5O[C@H](CO)[C@@H](O)[C@H](O)[C@H]5O)[C@](C)(CO)C4CC[C@@]3(C)[C@]1(C)C[C@H]2O (stereo partly shown) | 3.82 |
| CO/N=C(\C(=O)N[C@@H]1C(=O)N2C(C(=O)O)=C(CSc3nc(=O)c(=O)[nH]n3C)CS[C@@H]12)c1csc(N)n1 | 13.4 |
| CCCCCCOC(=O)/N=C(\N)c1ccc(NCc2nc3cc(C(=O)N(CCC(=O)OCC)c4ccccn4)ccc3n2C)cc1 [756753-L2] | 20.4 |
| C1N2CN3CN1CN(C2)C3 | 25.9 |

| SMILES | % Inhibition [%] |
| --- | --- |
| C[C@H]1CN(C[C@H](Cc2ccccc2)C(=O)NCC(=O)O)CC[C@@]1(C)c1cccc(O)c1 | 13.2 |
| O=C(O)P(=O)(O)O | 19.1 |
| CO[C@@H]1[C@@H](OC(N)=O)[C@@H](O)[C@H](Oc2ccc3c(O)c(NC(=O)c4ccc(O)c(CC=C(C)C)c4)c(=O)oc3c2C)OC1(C)C | 9.7 |
| CCC(=O)OCC(=O)C1(OC(=O)CC)C(C)CC2C3CCC4=CC(=O)C=CC4(C)C3(Cl)C(O)CC21C (stereo not shown) | 22.7 |
| S=P(N1CC1)(N1CC1)N1CC1 | 27.8 |
| O=C(O)C1CSCN1 (stereo not shown) | 29 |
| C[C@]12CCC3c4ccc(O)cc4CCC3C1C[C@@H](O)[C@@H]2O (stereo partly shown) | -15 |
| O=C(NCCCN1CCOCC1)c1ccc(Cl)cc1 | 17.5 |
| OC(CNCC(O)C1CCc2cc(F)ccc2O1)C1CCc2cc(F)ccc2O1 (stereo not shown) | 6.6 |
| C[N+](C)(C)CCCCCC[N+](C)(C)C | 26 |
| CC(CC(C(N)=O)(c1ccccc1)c1ccccc1)N(C)C (stereo not shown) | 14.2 |
| CC[C@@H](C(=O)[C@@H](C)[C@@H](O)[C@H](C)[C@@H]1O[C@@H]([C@@H](CC)C(=O)O)CC[C@@H]1C)[C@H]1OC2(C=C[C@@H](O)[C@]3(CC[C@@](C)([C@H]4CC[C@](O)(CC)[C@H](C)O4)O3)O2)[C@H](C)C[C@@H]1C (stereo partly shown) | 19.1 |
| CC[C@H](NC(C)C)[C@H](O)c1ccc(O)c2nc(O)ccc12 | 6.56 |
| Cc1ccccc1C(OCCN(C)C)c1ccccc1 (stereo not shown) | -5.39 |
| O=C1NCCN1CCN1CCC(c2cn(-c3ccc(F)cc3)c3ccc(Cl)cc23)CC1 | 23.8 |
| NC(=O)C1(N2CCCCC2)CCN(CCCC(=O)c2ccc(F)cc2)CC1 | 18.8 |
| CCCCN(CCCC)CC(O)c1cc(Cl)cc2c1-c1ccc(Cl)cc1/C2=C/c1ccc(Cl)cc1 (stereo not shown) | 5.93 |
